Drawing on PubChem BioAssay AID1851 (National Center for Advancing Translational Sciences (NCATS), 2009), this text covers activity, negative = inhibition and AC50 for 84 compounds.

Several values for one entry are separate records, joined by “and”; a condition that tells them apart may be missing. Identical values can stand only once. Out of some 16,000 compounds screened, about 5,800 (36%) were called active. Not shown: some 23% with an inconclusive outcome. The call rests on the fitted dose curve; in most records, active means well fitted curve in the direction sought with a large enough effect; inconclusive means small, poorly fitted or top-dose-only effect, or effect the other way; inactive means no such curve, though single readings can be large or run the other way. This is one part of the list. Where a structure was tested more than once in an assay, its records may differ in their call. Square brackets hold non-standard residues; d marks the D form. Peptide text beside a SMILES is read from it. * marks the point of attachment. Cbz = O=C(OCc1ccccc1)*
On the % scale 0 is the no-effect control and ±100 the full control effect.

The target of this test is Cytochrome P450 2C19 (Homo sapiens) (UniProt P33261). Description: Cytochrome panel assay with activity outcomes. The following applies: recombinant CYP, pro-luciferin dealkylation, luminescence, p450-cyp2c19; series mostly up to 57.1 µM.
Cytochrome P450 2C19 (Homo sapiens), sequence (P33261 whole entry, looked up): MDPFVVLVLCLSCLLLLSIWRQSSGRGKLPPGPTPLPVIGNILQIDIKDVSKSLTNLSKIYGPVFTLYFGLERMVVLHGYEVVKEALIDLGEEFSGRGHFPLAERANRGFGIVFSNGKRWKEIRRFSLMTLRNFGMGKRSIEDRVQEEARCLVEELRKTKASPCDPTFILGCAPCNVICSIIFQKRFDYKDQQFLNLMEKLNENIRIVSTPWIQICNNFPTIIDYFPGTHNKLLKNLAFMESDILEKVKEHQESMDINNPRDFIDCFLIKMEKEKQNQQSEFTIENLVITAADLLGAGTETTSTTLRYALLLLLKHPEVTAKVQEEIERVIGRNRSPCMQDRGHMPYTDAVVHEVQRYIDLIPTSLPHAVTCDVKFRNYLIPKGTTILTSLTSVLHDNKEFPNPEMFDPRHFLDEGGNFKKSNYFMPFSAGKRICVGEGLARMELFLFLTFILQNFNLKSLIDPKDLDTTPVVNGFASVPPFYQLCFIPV
Regarding `OC[C@@H](O)CNc1ncnc2ccccc12`, the activity, negative = inhibition is 1.02% [at 11.4 µM] (inactive).
Same read-out and setting: as for `CO[C@H]1COC(=O)[C@H]2CCCN2C(=O)C/C=C\[C@@H](C)[C@H](OC)COC(=O)C/C=C\[C@@H]1C`, the figure is 19.4% [at 11.4 µM] (inactive).
On the same count and under the same terms, the value for `O=C(O)/C=C\C(=O)Nc1ncn[nH]1` was 10.9% [at 11.4 µM] (inactive).
For orientation: AC50 means the midpoint of the concentration-response curve, whichever way the signal moves. Regarding `CC(=O)NCCNc1ncnc2ccc(-c3c(C)noc3C)cc12`, the AC50 entry is “inactive”.
On the same count and under the same terms, the value for `CC(C)[C@H](NC(=O)OCc1ccccc1)C(=O)N[C@H](C=O)Cc1ccccc1` (Cbz-Val-Phe-aldehyde) was “inactive”; that for `Cc1cc(C)c2c(-n3cccc3)n[nH]c2n1` was 5.01 µM (active); that for `COC(=O)CCC(NC(=O)OCc1ccccc1)C(=O)NC(CC(C)C)C(=O)OC` (centres undefined) (Cbz-Glu(OMe)-Leu-OMe; configuration not given here) was 11.2 µM (active).
Still for that read-out and setting: as for `CSCC[C@H](C=O)NC(=O)[C@H](CC(C)C)NC(=O)[C@H](CC(C)C)NC(C)=O` (Ac-Leu-Leu-[dM]-aldehyde), the entry is “inactive”.
Regarding `O=C(O)CC[C@@H](C(=O)O)N1C(=O)c2ccccc2C1=O`, the AC50 result was “inactive”.
As to `Cc1cnc(CNc2cc(-c3ccccc3CN(C)C)ncn2)cn1`, the AC50 entry is “inactive”.
On the same count and under the same terms, the value for `COc1ccc2c(c1)CCC1[C@@H]2CCC2(C)[C@@H](NCCCCCCN3C(=O)C=CC3=O)CC[C@@H]12` (some centres undefined) was “inactive”; that for `CC[C@]1(C)CC(=O)NC1=O` was “inactive”.
Consider `O=C(N/N=C/c1cccc(Oc2ccccc2)c1)c1cccc(Br)c1`, for which the AC50 was 2.24 µM (active).
Regarding `NC(N)=NC(N)=Nc1c(F)c(F)c(F)c(F)c1F`, the activity, negative = inhibition is -5.72% [at 11.4 µM] (inactive).
`CCNc1ncc2nc(-c3ccccc3)c(=O)n(CCC#N)c2n1`: the AC50 entry is “inactive”.
As to `N#CCSc1ncnc2c1cnn2CCO`, the AC50 result was “inactive”.
Same read-out and setting: as for `CCOCCCN1C(=O)CN(C2CCCCC2)C(=O)C1c1ccc(OCC)c(OC)c1` (centres undefined), the entry is “inactive”.
With `O=C(O)CCCc1ccc2ccccc2c1`, the activity, negative = inhibition is 0.826% [at 11.4 µM] (inactive).
Turning to `O=C(CSCc1cccc(Br)c1)N/N=C/c1ccc2c(c1)OCO2`, the AC50 was 11.2 µM (active).
The same measure, in the same setting: the value for `Cc1cccc(CCNc2nc3ccccc3n3nnnc23)c1` was 1.58 µM (active).
With `CCNc1ncc2nc(-c3cccc(C#N)c3)c(=O)n(C)c2n1`, the AC50 result is “inactive”.
On to `CNc1ccnc(-c2ccccc2CN(C)C)n1`, for which the AC50 result was “inactive”.
On the same count and under the same terms, as for `NC(N)=NC(=O)Cc1c(Cl)cccc1Cl`, the entry is “inactive and 251 nM (active)”.
Regarding `COc1ccccc1NC(=O)C1=C(C)Nc2nc(-c3ccc(N(C)C)cc3)nn2C1c1ccncc1` (centres undefined), the concentration at half-maximal activity (AC50) was 14.1 µM (active).
On the same count and under the same terms, as for `CCC1(C)Nc2ccccc2C(=O)N1O` (centres undefined), the entry is “inactive”.
Same read-out and setting: as for `O=C(Nc1ccccc1)N1CCSc2cc(Cl)ccc21`, the figure is 0.794 µM (active); as for `COc1ccc(-c2nc(C(=O)N3CCN(C)CC3)sc2-c2ccc(OC)cc2)cc1`, “inactive”.
The same measure, in the same setting: the value for `COc1cccc(Cn2c(=O)cnc3cnc(Nc4cccc(OC)c4)nc32)c1` was 3.98 µM (active); that for `N[C@@H](C(=O)O)c1ccc(C(=O)O)cc1` was “inactive”; that for `Cc1ccccc1-c1cc(C(=O)Nc2nc3c(s2)CCCC3)c2ccccc2n1` was 4.47 µM (active).
On to `O=C(NCCCN1CCN(C2CCCCC2)CC1)Nc1ccccc1C(F)(F)F`, for which the AC50 entry was “inactive”.
On the same count and under the same terms, as for `O=[N+]([O-])c1ccc(C=Nc2ccc(Cl)cc2Cl)s1`, the figure is 7.08 µM (active); as for `Clc1ccccc1-c1nc(-c2ccncc2)no1`, 0.0631 µM (active); as for `CCC(C)C(NC(=O)OCc1ccccc1)C(=O)OCN1C(=O)c2ccccc2C1=O` (centres undefined), 3.16 µM (active).
On the same count and under the same terms, as for `COc1cccc(-c2nccc(NCc3ccc(OC)cc3OC)n2)c1`, the figure is 2.51 µM (active).
Same read-out and setting: the value for `CSc1nc(C)c(CCOC(=O)c2cccc(C)c2)c(=O)[nH]1` was 3.16 µM (active).
Consider `Fc1ccc(-c2[nH]ncc2-c2nnnn2-c2ccccc2)c(F)c1`, for which the AC50 is 0.631 µM (active).
Regarding `O=C(CNC(=O)c1cccs1)NCC(=O)OCc1ccc(Cl)cc1`, the concentration at half-maximal activity (AC50) was 6.31 µM (active).
The same measure, in the same setting: the value for `Cc1nc(SCC(=O)Nc2c(C)n(C)n(-c3ccccc3)c2=O)nc(C)c1C` was “inactive”; that for `CCCOc1ccccc1C1CC(=O)NC(C)=C1C(=O)OCC(C)C` (centres undefined) was 1.41 µM (active); that for `O=C(c1cc2sccc2n1Cc1ccccc1)N1CCN(c2nc3ccccc3s2)CC1` was 2.24 µM (active).
`CCN(CC)CCOC(=O)[C@@H](Cc1cccc2ccccc12)C[C@@H]1CCCO1`: the activity, negative = inhibition was -28.4% [at 25.6 µM] (inactive).
As to `C/C(CCN1CCc2nc(-c3ccccc3)c(-c3ccccc3)cc2C1)=N\OC[C@@H](O)COCc1ccco1`, the activity, negative = inhibition was -21.9% [at 11.4 µM] (inactive).
As for `COc1ccc(NC(=O)C2CCN(C(=O)c3cccs3)CC2)c(OC)c1`, the AC50 entry was “inactive”.
Consider `O=C(/C=C\C=C/c1ccc2c(c1)OCO2)N1CCCCC1`, for which the activity, negative = inhibition is -43.6% [at 25.6 µM] (inactive).
Consider `O=c1c(-c2cccs2)nc2cncnc2n1Cc1ccc(F)cc1`, for which the AC50 is 7.94 µM (active).
Consider `Cc1c(Br)cc(C(=O)NC2CCCCC2)c(C)c1C`, for which the AC50 was 14.1 µM (active).
`CC12COC3(C(=O)Nc4nccs4)CC1CCC32C` (centres undefined): the half-maximal activity concentration (AC50) is 2.24 µM (active).
In the case of `CCN(CCCc1ccccc1)CCCc1ccccc1`, the activity, negative = inhibition was -5.51% [at 25.6 µM] (inactive).
Turning to `CC1(C)S[C@@H]2[C@H](C(=O)O)N=C(Cc3ccccc3)N2[C@H]1C(=O)O`, the activity, negative = inhibition was 28.2% [at 11.4 µM] (inactive).
In the case of `Oc1ccc(C2Nc3cccc4cccc(c34)N2)c(O)c1`, the AC50 was 5.62 µM (active).
On to `COc1ccc([N+](=O)[O-])cc1N(CC(O)CN(CC(C)C)CC(C)C)S(=O)(=O)c1ccccc1` (centres undefined), for which the half-maximal activity concentration (AC50) was 6.31 µM (active).
The same measure, in the same setting: as for `Cc1noc(C)c1-c1nc(N2CCN(C)CC2)c2ccccc2n1`, the entry is “inactive”; as for `O=C(CNC(=O)c1cccs1)NCC(=O)OCc1ccc(Cl)cc1Cl`, 5.01 µM (active).
On the same count and under the same terms, the value for `O=C(Nc1ccc2c(c1)OCCO2)c1cc2sccc2n1Cc1ccc(F)cc1` was 1 µM (active); that for `CC(C)NCCOCCSc1ccc(Cl)cc1` was 15.8 µM (active).
On the same count and under the same terms, as for `CNc1nc(-c2ccc(N(C)C)cc2)nc2ccccc12`, the figure is 25.1 µM (active); as for `COc1cccc(CNCc2ccc(SC)cc2)c1OC`, 0.251 µM (active); as for `CCc1sc(N(C(=O)Cc2ccccc2)c2cccc(F)c2)nc1-c1ccc(C)cc1`, 2.82 µM (active).
Turning to `CC(C)c1ccc(/C=C2\C=C(c3ccc4ccccc4c3)OC2=O)cc1`, the activity, negative = inhibition was -31.6% [at 11.4 µM] (inactive).
For the compound `O=C(O)c1cccc2cccc(-c3cccc4cccc(C(=O)O)c34)c12`, the activity, negative = inhibition is -9.27% [at 11.4 µM] (inactive).
In the case of `CCn1c2ccccc2c2cc(NS(=O)(=O)c3ccccc3C)ccc21`, the AC50 is 0.282 µM (active).
Still for that read-out and setting: the value for `CS(=O)(=O)N1CCC2(CC1)CN(C(=O)Nc1ccccc1)C2` was “inactive”; that for `COc1ccc(-c2cc(C(=O)O)c3c(C)nn(-c4ccccn4)c3n2)cc1` was “inactive”; that for `COC(=O)c1ccc(NC(=O)c2cc3sccc3n2C)cc1` was 7.94 µM (active).
For the compound `Cc1cc(C)c2nc3c(c([C@H](O)[C@@H]4CCCCN4)c2c1)CC/C3=C/c1ccc(Cl)cc1`, the activity, negative = inhibition was -6.83% [at 11.4 µM] (inactive).
On the same count and under the same terms, as for `CC1(C)S[C@@H]2[C@H](NC(=O)[C@@H](NC(=O)N3CCNC3=O)c3ccccc3)C(=O)N2[C@H]1C(=O)O`, the figure is 6.12% [at 25.6 µM] (inactive).
Consider `O=C(Nc1c[nH]c(=O)[nH]c1=O)Oc1ccccc1`, for which the activity, negative = inhibition is -12.9% [at 11.4 µM] (inactive).
As for `Cc1ccc(S(=O)(=O)N(CC(=O)N2CCN(c3ccc(F)cc3)CC2)C2CCCCC2)cc1`, the AC50 is 2.82 µM (active).
For `C/C(=C\C(=O)c1ccc(Br)cc1)NCc1ccc2c(c1)OCO2`, the AC50 was 8.91 µM (active).
As for `Cc1cccc(NCCNc2cccc(C)c2)c1`, the AC50 was 2.82 µM (active).
Same read-out and setting: the value for `COCc1cc(=O)[nH]c2cc(NC(=O)C(F)(F)F)c(C)cc12` was “inactive”; that for `CCOC(=O)c1ccc(NC(=O)Nc2ccc3c4c(cccc24)C(=O)N3CC)cc1` was 11.2 µM (active).
Still for that read-out and setting: as for `C[C@@H]1c2cccc(O)c2C(O)=C2C(=O)[C@@]3(O)C(O)=C(C(N)=O)C(=O)[C@@H](N(C)C)[C@@H]3[C@@H](O)[C@@H]21`, the entry is “inactive”; as for `COCCNC(=O)COc1ccc(OCCNC[C@@H](O)COc2ccccc2)cc1`, “inactive”.
Consider `O=c1[nH][nH]c(C(F)(F)F)c1C=Nc1cccc(Cl)c1`, for which the AC50 entry is “inactive”.
Still for that read-out and setting: as for `O=C(c1cnccn1)N1CCC2(CC1)CCN(c1ccccc1)CC2`, the entry is “inactive”; as for `Cc1ccc(-c2ccc(=O)n(CC(=O)NCCN(C)C)n2)cc1`, “inactive”.
Still for that read-out and setting: as for `Nc1ncnc2c1c(-c1ccc(Oc3ccccc3)cc1)cn2C1CCCC1`, the figure is 25.1 µM (active).
Still for that read-out and setting: the value for `Fc1cccc(/C=N\N=C/c2cccc(F)c2)c1` was “inactive”; that for `COC(=O)c1ccc(NC(=O)c2ccccc2NS(=O)(=O)c2ccccc2)cc1` was 3.98 µM (active); that for `O=C(NC(Cc1ccccc1)C(=O)O)/C(=C\c1ccco1)NC(=O)c1ccc(Br)cc1` (centres undefined) was “inactive”.
Regarding `O=C(CCc1nc(-c2ccccc2)c(-c2ccccc2)o1)OCc1ccc(Cl)cc1`, the concentration at half-maximal activity (AC50) was 6.31 µM (active).
For the compound `CCN=C(Nc1cccc(F)c1)SC1CC(=O)N(c2ccc(OC)cc2)C1=O` (centres undefined), the AC50 was 3.98 µM (active).
